# Results as given in PubChem BioAssay AID624291 (National Center for Advancing Translational Sciences (NCATS), 2012).
# Screen size: about 350,000 compounds; about 220 (0.063%) were called active. Where a call stands in place of a potency, no number is given. Roughly 4% stayed inconclusive and do not appear here. Calls follow the shape of the dose curve; as a rule, active = well fitted activation curve with a large enough effect; inconclusive = small, poorly fitted or top-dose-only effect; inactive = no such curve, though single readings can be large or run the other way. The full list was thinned out, with actives kept by preference.
# Test: qHTS for Activators of Integrin-Mediated Alleviation for Muscular Dystrophy; also: nearly all actives have a fitted effect of over 60% in size
# Conditions: alpha7betagal myoblasts, beta-gal FDG fluorescence, 48 h; series mostly up to 38.3 µM
# Description: Integrins are a diverse family of transmembrane cell surface receptors that mediate interactions between cells and the extracellular matrix. These heterodimeric proteins are composed of alpha and beta subunits and the a7b1 interacts with laminin in the extracellular matrix and actin of the cell cytoskeleton. Both chains contribute to ligand binding, but the alpha chain mediates the specificity of the interaction. The alpha7beta1 integrin is a major laminin receptor in skeletal, cardiac and vascular smooth muscle. Mutations in the alpha7 integrin gene are responsible for muscular dystrophy in both humans and mice. The alpha7beta1 integrin is also a major modifier of muscle disease progression in various muscle diseases including Duchenne muscular dystrophy, Fukuyama muscular dystrophy and merosin deficient congenital muscular dystrophy type 1A. […] Transcriptional regulation of the alpha7 integrin gene is poorly understood and probably involves multiple transcription factors. The goal of identifying small molecules that enhance alpha7 integrin expression is two-fold: firstly, such molecules would help us gain insight into the complex transcriptional control of alpha7 integrin. It is known that alpha7 integrin expression is tightly controlled during various stages of development, disease and in response to external stimuli. The second goal of the project is to translate the above finding into a therapeutic strategy for muscular dystrophy. […] Thus this project aims to discover small molecule probes that would not only help in gaining a better understanding of the complex regulatory mechanism of alpha7 integrin expression, but also lead to development of pharmacological agents to fight muscular dystrophy. NIH Chemical Genomics Center [NCGC] NIH Molecular Libraries Probe Centers Network [MLPCN] MLPCN Grant: NS058429 Assay Submitter (PI): Dean Burkin, University of Nevada School of Medicine
# A total of 250 alpha7betagal+/- myoblasts at passage 13 were dispensed using a mulitdrop from Thermo into black low base tissue culture treated microclear aurora plates in 6 ul media containing DMEM without phenol, 5% FBS, 1x GluMax and 1x Penicillin/Streptomycin. The plates were incubated 16-24 hr at 37C, 5% CO2, 95% humidity covered with low evaporation stainless steel lids from Kalypsys. Compounds were then dispensed using a Kalypsys pintool to deliver 23 nl/well compounds in DMSO (diluted into 6 uL resulting in a 1:260 dilution of compound). The control compound used was the cdk2 inhibitor SU9516 from Tocirs (found in the initial LOPAC screen). The plates were incubated for 48 hours at 37C, 5% CO2, 95% humidity using the same stainless steel lids. After incubation with compound, 5 ul of the media was aspirated using the Kalypsys washer/dispenser and 3 ul of the Mammalian Protein Extraction Reagent (MPER) lysis buffer (Thermo Fisher) was added. The plates were spun at 2000 rpms to remove bubbles and an initial capture was acquired on the Viewlux (Perkin Elmer) with exciation at 480 nm and emission at 540 nm for 25 seconds to omit any auto fluorescent compounds. The plates were then incubated for 10 minutes at room temperature. […] The plates were again read on the Viewlux with exciation at 480 nm and emission at 540 nm for 25 seconds.
# Potency is read from the fitted curve at half-maximal effect.
row,Compound,Potency
1,CC(=O)c1ccc(S(=O)(=O)N2CCN(c3nc4c(C)c(C)ccc4cc3C#N)CC2)cc1,inactive
2,CCOC(=O)c1cccc(C2=C(CNC(=O)c3ccncc3)[C@H]3CC[C@@H](C2)N3Cc2ccccc2)c1,inactive
3,O=c1[nH]c(=S)[nH]c(O)c1/C=C1\C=Nc2ccccc21,inactive
4,O=Cc1cn(Cc2ccc(F)cc2Cl)c2ccccc12,15.8 µM (active)
5,Cc1ccc(Oc2cnn(-c3ccccc3)c(=O)c2Br)cc1,inactive
